A selection: hits, their analogues and other compounds. The true share with any hit is near 3.2%.
PG9 Ab binder: small molecules binding HIV-1 gp120 antibody PG9 | TR-FRET gp120-PG9 antibody binding | inhibition, % at 6.7 µM | actives 0.43% (n = 360,000) | AID 624416; in the data active means inhibition above about 8.5%
MsrA inh: bovine MsrA inhibition; actives 0.75% (n = 360,000); purified bovine MsrA, absorbance read-out; inhibition, % at 15.5 µM; AID 651718; in the data active means inhibition above about 4.5%;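 further: 0% = vehicle wells with enzyme and 100% = reference inhibitor wells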
rCAG RNA binder: r(CAG) repeat RNA binding; inhibition, % at 3 µM; actives 1.3% (n = 370,000); AID 651821; TO-PRO-1 dye displacement fluorescence;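 active means inhibition above the plate cutoff, the mean of all test compounds on that plate plus 3 SD, cut at about 35% in these data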;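 further: 0% = DMSO alone and 100% = 100 µM mitoxantrone as full dye displacement; higher means more dye released from RNA so lower well fluorescence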
HGIII-sPLA2 inh: Blocks human group III sPLA2 activity | Q9NZ20 | QFRET BODIPY PC-A2 liposome hydrolysis, fluorescence | inhibition, % at 12.2 µM | actives 0.56% (n = 370,000);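 active means inhibition above mean plus 3 SD of compounds lying within the high and low control bounds, cut at about 19% in these data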;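 further: 0% = median of test compound wells and 100% = no enzyme DMSO wells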
Target sequence (Q9NZ20 whole entry, looked up): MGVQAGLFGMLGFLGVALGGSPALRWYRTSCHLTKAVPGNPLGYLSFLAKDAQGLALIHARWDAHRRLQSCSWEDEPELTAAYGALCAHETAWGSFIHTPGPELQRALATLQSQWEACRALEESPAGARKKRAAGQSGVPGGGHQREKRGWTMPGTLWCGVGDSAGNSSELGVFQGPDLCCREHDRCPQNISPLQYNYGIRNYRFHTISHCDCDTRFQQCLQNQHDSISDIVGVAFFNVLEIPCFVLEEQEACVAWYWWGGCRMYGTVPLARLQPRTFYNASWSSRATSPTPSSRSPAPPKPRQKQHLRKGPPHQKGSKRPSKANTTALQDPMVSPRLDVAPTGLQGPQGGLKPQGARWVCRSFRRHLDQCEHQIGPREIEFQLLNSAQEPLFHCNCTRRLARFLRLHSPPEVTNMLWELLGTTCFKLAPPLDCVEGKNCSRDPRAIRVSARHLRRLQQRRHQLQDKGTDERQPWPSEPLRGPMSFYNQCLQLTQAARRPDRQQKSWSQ
bovine MsrA act: activators of bovine methionine sulfoxide reductase A | purified bovine MsrA, absorbance read-out | activation, % at 10.6 µM | actives 0.3% (n = 360,000) | AID 602163; in the data active means activation above about 7.5%;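 further: 0% = vehicle and 100% = reference activator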
* hit, by the source's call; nt = no result given.

SMILES | PG9 Ab binder | MsrA inh | rCAG RNA binder | HGIII-sPLA2 inh | bovine MsrA act
COc1ccc2nc(NC(=O)Nc3ccccc3)sc2c1 | -1 | -1 | 43* | -32 | 1
COc1cc([N+](=O)[O-])ccc1NC(=O)CN(C)C | 1 | 2 | -2 | 3 | -3
COC(=O)[C@]12C[C@H](CC(=O)NCCCN3CCCC3=O)C(=O)N(Cc3cccc4ccccc34)C1=C[C@H](C(C)(C)C)O[C@@H]2C | nt | nt | 3 | -7 | nt
COc1ccc2ccccc2c1C1CC(=O)N2CN(C3CCCCC3)CSC2=C1C#N (centres undefined) | -1 | 1 | 39* | -17 | -8
Cc1cccc(OCCCC(=O)Nc2ccc(S(=O)(=O)Nc3onc(C)c3C)cc2)c1 | 0 | 0 | 48* | -25 | 0
Clc1ccccc1Cn1ccc2ccc(-c3ccc4ccn(Cc5ccccc5Cl)c4c3)cc21 | nt | nt | 16 | 6 | nt
Cc1nn(-c2ccccc2)c(N2CCCC2)c1/C=N/NC(=O)c1cc(-c2ccccc2)nc2ccccc12 | -1 | 4.6* | 16 | 4 | -5
CC(C)c1ccc(S(=O)(=O)/N=C2\C=C(NS(=O)(=O)c3ccccc3)C(=O)c3ccccc32)cc1 | -2 | 2 | 68* | -6 | -1
Cn1cc(/C=N/NC(=O)c2cc3cc(Br)ccc3o2)c2ccccc21 | 1 | 1 | 8 | 19 | -1
Cc1nc(N2CCCCC2C)c2nnn(Cc3ccccc3)c2n1 (centres undefined) | nt | nt | -1 | -3 | nt
COc1ccccc1NC(=O)CN(c1ccccc1)S(=O)(=O)c1ccccc1 | 0 | -1 | 3 | -3 | -13
CCn1c(/C=C/N(C(C)=O)c2ccccc2)[n+](CCCS(=O)(=O)[O-])c2cc(Cl)c(Cl)cc21 | -3 | 4.6* | -3 | 0 | -6
CCN1C(=O)N/C(=C/c2cc(C)n(Cc3ccccc3)c2C)C1=O | -4 | 4.6* | 11 | 3 | -7
O=c1cnnc(N/N=C/c2cccs2)[nH]1 | -1 | 4.6* | -2 | 0 | -4
COc1ccc(-c2ccc3c(n2)CCCN3Cc2ccccc2C(F)(F)F)cc1 | -1 | 2 | 7 | 17 | nt
COC(=O)c1c(NC(=O)c2cccs2)sc2c1CCC(C)C2 (centres undefined) | 2 | 0 | 9 | 3 | 8.3*
COC[C@H]1CCCN1c1ccc2c(c1)OCCCN(C1CC1)S2(=O)=O | nt | nt | 1 | -1 | nt
O=[N+]([O-])CC(=Nc1ccc(Cl)cc1)N/N=C\c1oc(O)c2ccccc12 | -2 | 0 | 53* | -32 | -7
O=C1/C(=C/c2cccnc2)N=C2CCCCCN12 | -6 | 4.6* | 1 | 8 | -4
Cc1cccc(CSc2nc3ccccc3c(=O)n2C)c1 | -1 | 0 | -2 | -1 | -1
COc1ccccc1CCNC(=O)CSc1nc2c([nH]1)c(=O)n(C)c(=O)n2C | nt | nt | 4 | 5 | nt
O=C(CCn1nnc(-c2cccs2)n1)NCc1ccco1 | nt | nt | 0 | -2 | nt
O=C(CC1C=CCC1)OCCN1CCN(C2CN(Cc3cn(Cc4ccccc4Cl)nn3)S(=O)(=O)C2)CC1 (centres undefined) | nt | nt | -2 | 1 | nt
CC1=NN(c2ccccc2)C(=O)/C1=C/c1c(O)n(-c2ccc(F)cc2)[nH]c1=O | -3 | 3 | 91* | -18 | -7
BrC(=C\c1ccccc1)/C=N/Nc1ccc2nncn2n1 | -1 | 4.5* | 7 | 7 | -5
SMILES | PG9 Ab binder | MsrA inh | rCAG RNA binder | HGIII-sPLA2 inh | bovine MsrA act
CCOC(=O)CC[C@H]1CC[C@]2(CCCN(S(=O)(=O)C3CCCCC3)C2)O1 | nt | nt | -1 | 8 | nt
CN1CCc2cc3c(c4c2[C@H]1[C@H](O)c1ccccc1-4)OCO3 | -2 | 0 | -2 | 0 | 37*
Cc1ccc(/C=N/n2c(C)n[nH]c2=S)o1 | 0 | 4.6* | -1 | 5 | 0
Cc1cc(C)c(NC(=O)CSc2nc3ncc(Cl)cc3[nH]2)c(C)c1 | 3 | 0 | 3 | -9 | -5
C#Cc1cccc(Nc2nc(NCc3ccccc3)nc3ccsc23)c1 | 0 | 13* | 6 | -17 | -4
Cc1nn(CCC(=O)NNC(=O)Nc2ccccc2F)c(C)c1[N+](=O)[O-] | nt | nt | 1 | 0 | nt
O=[N+]([O-])c1ccc(CSc2nnc(-c3cccc(Cl)c3)n2Cc2ccco2)cc1 | nt | nt | 6 | -9 | nt
COCC(=O)N[C@H]1C[C@@H]2O[C@H](CO)CC[C@@H]2O[C@@H]1CCc1ccc(-c2ccccc2)cc1 | nt | nt | 0 | -3 | nt
